Data on 40 compounds can be found in ChEMBL document CHEMBL3988442, “University of Dundee, Small-Polar-MMV Screening Library” (2021).

The assay has as its target AMP-activated protein kinase, AMPK (Homo sapiens) (UniProt P54646+O43741+P54619+Q9UGJ0+Q9Y478+Q13131+Q9UGI9). Kind of assay: AMP-dependent Kinase enzyme assay. An in vitro enzyme assay that detects ADP turnover that is directly proportional to AMPK activity. This uses naive AMPK that is activated during the assay with MK-8722. In kind it is functional. Conditions: 30 µM. The arrangement: scale not given: direction of the effect not stated beside the values.
Consider `O=C(COc1cc(Cl)cc(Cl)c1)NCc1nncn1C1CC1`, for which the Percent Effect is -6.22%.
On to `CCCOc1cc(CNC(=O)Nc2ccc(C)cc2)ccn1`, for which the Percent Effect was 1.3%.
With `COc1cccc(CCC(=O)Nc2cnc3c(c2)c(C)nn3C)c1OC`, the Percent Effect turned out to be 5%.
On to `Cc1ccc(F)c2c1N(C(=O)c1ccc(S(C)(=O)=O)cc1)CCC2`, for which the Percent Effect was 0.782%.
Consider `COCc1ncc(CN2CCC3(CCNCC3)CC2)cn1`, for which the Percent Effect is -3.83%.
Turning to `Cc1nn(C2CCCC2)c2nc(C(C)(C)CN3CCN(C)CC3)[nH]c12`, the Percent Effect is 14.1%.
As to `CCc1ocnc1C(=O)N1CCC2(CCCN(CC(C)(C)C)C2=O)C1` (stereo not given), the Percent Effect stood at 9.83%.
For `Cc1cc(CN(CC(N)=O)CC(C)C)no1`, the Percent Effect is -8.69%.
`CC(C)N(C)C(=O)C1CCN(Cc2cnc3ccccn23)CC1`: the Percent Effect was -1.05%.
As for `COc1cc(Cl)cc(CN2CCCC(N3CCOCC3)C2)c1OC` (stereo not given), the Percent Effect amounted to 4.12%.
In the case of `Cc1ccc(-c2nc(CN3CCOCC3)no2)cc1N1CCNC1=O` it was 7.88%.
As to `CCCc1ccc(CN2CCC3(CCC(=O)N(CCCOC)C3)CC2)o1`, the Percent Effect amounted to 4.14%.
For `O=C(COc1cccc(Cl)c1)N1CCOCC(O)(CN2CCCC2)C1` (stereo not given), the Percent Effect is 6.36%.
For the compound `CCC1(CC)CC(=O)N(CC(O)c2cccc(Br)c2)C1=O` (stereo not given), the Percent Effect was 17.2%.
The value for `COCCN(Cc1ccccc1)C(=O)c1cnn(C)c1C` was 2.02%; that for `CC(=O)NCCc1cc2nc(-c3ccncc3)ccn2n1` was 17.4%.
With `COCCCS(=O)(=O)N1CCN(Cc2cccn2C)CC1`, the Percent Effect came out at 2.25%.
The value for `CC(C)(C)c1n[nH]cc1CNC1CCC(O)CC1` (stereo not given) was -0.675%.
In the case of `CCc1nnc(CS(=O)(=O)c2ccc(C)cc2)n1C`, the Percent Effect was 6.29%.
In the case of `Cc1nc(N)cc(C2(C)CCCNC2)n1` (stereo not given), the Percent Effect stood at 14.2%.
The value for `COc1ccc2c(c1OC)Cc1c-2nc(N)c(C#N)c1C1CCOC1` (stereo not given) was 24.3%.
The value for `COc1ccc(CCC(C)Nc2cccc(SC)c2)cc1` (stereo not given) was -6.2%; that for `CC(C)(C)c1noc(CCC(=O)N2CCNC(=O)C2)n1` was -9.99%.
In the case of `CCC(C(=O)N(Cc1ccccn1)C1CCCCC1)n1cccn1` (stereo not given) it was 1.8%.
On to `COc1ccccc1CCNC(=O)N(C)C(C)CS(C)(=O)=O` (stereo not given), for which the Percent Effect is -5.38%.
In the case of `CC(NCC(=O)NCC(=O)Nc1ccc(F)cc1)c1cccs1` (stereo not given) it was 8.16%; in that of `CCOC(=O)C1(NC(=O)CCNc2cc(C)ccc2OC)CCCCC1`, 6.8%; in that of `Cc1cccc(S(=O)(=O)NC2CCN(CC(F)(F)F)C2)c1` (stereo not given), -6.29%.
The value for `COCCC(=O)N1CCCC(CCC(=O)NCc2ccccc2F)C1` (stereo not given) was 8.91%; that for `Cc1noc(CCCC(=O)N2CSCC2C(=O)NCC2CC2)n1` (stereo not given) was -0.369%.
On to `Cc1occc1C(=O)N1CCCC(C2=Nc3ccccc3S(=O)(=O)N2)C1` (stereo not given), for which the Percent Effect was found to be 14.4%.
The value for `CN(Cc1n[nH]c2c1CCCCC2)C(=O)c1cc(-c2cccn2C)n[nH]1` was 12.8%.
The value for `O=C(Nc1ccccc1C(=O)NCCN1CCOCC1)c1ccco1` was -3.24%; that for `COC(=O)c1ccc2c(c1)CCCN2S(=O)(=O)c1cn(C)c(C)n1` was -5.88%.
In the case of `CCN(CC)S(=O)(=O)NCC1COc2ccccc2O1` (stereo not given), the Percent Effect came to 8.6%.
`CCc1nnc(CNC(=O)CCC2CCCCN2C)s1` (stereo not given): the Percent Effect was -10.9%.
Consider `Cn1c(N2CC[C@H](O)C2)nc2cc(C(N)=O)ccc21`, for which the Percent Effect stood at 21.4%.
The value for `Cc1cc(C[S+]([O-])Cc2ccccc2C)no1` (stereo not given) was 5.62%; that for `CSCCC(=O)N1CCN(CC(C)(C)O)CC1` was -5.46%.
The value for `CSCC(=O)N(C)Cc1noc(-c2ccccc2)n1` was 6.32%.
